The campaign covered roughly 97,000 compounds. About 810 (0.84%) were called active. Cut-off read from the data, not from the text of the source: active = inhibition above about 19%; inactive = the rest. The sample as a whole holds a higher share of actives than the screen did.

The target in this experiment is Focal adhesion kinase 1 (Homo sapiens) (UniProt Q05397). Nature of the experiment: FAK kinase inhibitors, primary screen, biochemical (AID 727).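 Note: 0% = DMSO and 100% = reference compound high control.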 As to conditions: biochemical FAK kinase activity assay; stronger effect = higher value;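 tested at 7 µM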.
Chain of Focal adhesion kinase 1 (Homo sapiens) (Q05397 whole entry, looked up): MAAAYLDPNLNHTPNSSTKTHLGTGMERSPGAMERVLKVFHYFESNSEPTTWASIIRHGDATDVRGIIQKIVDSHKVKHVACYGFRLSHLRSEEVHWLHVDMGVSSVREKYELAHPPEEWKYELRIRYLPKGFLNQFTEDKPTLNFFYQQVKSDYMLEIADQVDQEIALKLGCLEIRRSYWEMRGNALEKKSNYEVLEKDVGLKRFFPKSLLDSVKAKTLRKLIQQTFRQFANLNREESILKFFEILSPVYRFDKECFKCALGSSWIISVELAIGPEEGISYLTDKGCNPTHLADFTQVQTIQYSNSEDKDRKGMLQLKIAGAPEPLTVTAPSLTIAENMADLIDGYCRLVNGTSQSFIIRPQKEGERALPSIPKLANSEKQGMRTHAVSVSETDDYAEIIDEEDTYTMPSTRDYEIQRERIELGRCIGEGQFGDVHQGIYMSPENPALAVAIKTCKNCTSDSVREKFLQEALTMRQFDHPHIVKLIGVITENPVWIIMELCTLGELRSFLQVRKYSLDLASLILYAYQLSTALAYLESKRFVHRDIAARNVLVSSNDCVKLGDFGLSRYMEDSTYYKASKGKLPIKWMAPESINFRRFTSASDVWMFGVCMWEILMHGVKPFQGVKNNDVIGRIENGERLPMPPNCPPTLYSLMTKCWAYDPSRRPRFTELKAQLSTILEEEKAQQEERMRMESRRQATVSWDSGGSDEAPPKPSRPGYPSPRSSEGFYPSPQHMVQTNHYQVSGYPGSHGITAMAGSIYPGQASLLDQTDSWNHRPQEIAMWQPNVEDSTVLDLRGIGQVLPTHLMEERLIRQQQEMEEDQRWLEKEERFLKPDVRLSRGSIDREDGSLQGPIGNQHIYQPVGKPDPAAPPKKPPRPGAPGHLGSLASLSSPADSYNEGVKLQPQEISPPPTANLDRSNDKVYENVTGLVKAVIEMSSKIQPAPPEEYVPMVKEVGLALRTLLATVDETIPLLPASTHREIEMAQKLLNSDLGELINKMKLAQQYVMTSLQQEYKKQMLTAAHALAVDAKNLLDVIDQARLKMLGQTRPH
With `COC(=O)/C(=C\Nc1ccccc1)NC(=O)c1ccc(Cl)cc1Cl`, the inhibition was 0.67% (inactive).

For `Cc1ccc(/C=N/NC(=O)Cn2nc(C)c(Br)c2C)o1`, the inhibition was -0.29% (inactive).

For the molecule `CS(=O)(=O)Nc1cccc(C2=NN(S(=O)(=O)c3ccccc3)C(c3cccs3)C2)c1` (configuration not stated), the inhibition is 1.03% (inactive).

For `COC(=O)c1ccc(OCC(=O)NC(C)(C)C)cc1`, the inhibition was -0.09% (inactive).

On to `COc1ccc(OC)c(N=Cc2c(O)[nH]c3ccccc23)c1`, for which the inhibition was 13.7% (inactive).

`CC(=O)NS(=O)(=O)c1ccc(NC(=O)/C=C/c2ccccc2Cl)cc1`: the inhibition is -4.73% (inactive).

On to `Cc1c(NC(=O)CCCOc2ccccc2)cccc1[N+](=O)[O-]`, for which the inhibition is 5.03% (inactive).

In the case of `C=CCn1c(=O)c2ccccc2n2c(SCC(=O)N3CCCc4ccccc43)nnc12`, the inhibition was 5.22% (inactive).

For `O=C(c1ccc(Cl)c(Cl)c1)N1CCCC1`, the inhibition is -2.15% (inactive).

On to `CC(=NCc1ccco1)c1c(C(F)(F)F)[nH]n(-c2nc3ccccc3s2)c1=O`, for which the inhibition was 5.23% (inactive).

Take `CC(CNc1ccc([N+](=O)[O-])cc1)NC(=O)c1ccccc1Br` (configuration not stated): the inhibition was 1.61% (inactive).

Regarding `COCCn1c(C)cc(C(=O)CSc2ncnc3sc4c(c23)CCC4)c1C`, the inhibition was 83.3% (active).

As to `COC(=O)c1c(NC(=O)CSc2nncs2)sc2c1CCCCC2`, the inhibition was 19.5% (active).

For `CN(CCO)Cc1csc2ccc(Br)cc12`, the inhibition is -0.2% (inactive).

As to `CN(CCc1ccccn1)S(=O)(=O)c1ccc2c3c(cccc13)C(=O)N2`, the inhibition is -2.74% (inactive).

For `Cn1c(SCC(=O)N2CCCc3ccccc32)nc2ccccc2c1=O`, the inhibition is 37.7% (active).

With `COC(=O)c1ccc(NC(=O)C23CC4CC(C2)CC(n2cnc(Cl)n2)(C4)C3)cc1`, the inhibition is 2.71% (inactive).

As to `CCC(C)(C(=O)NC1CCCCC1)N(C)C(=O)c1ccc2c(c1)OCO2` (configuration not stated), the inhibition was -1.51% (inactive).

For the molecule `COc1ccc(N/N=C2/CCCCC2=O)cc1`, the inhibition was -0.48% (inactive).

Consider `COc1ccc(C(=S)Nc2ccccc2)cc1`, for which the inhibition is -5.15% (inactive).

With `CCn1c(SCc2ccc(C)cc2)nnc1-c1nn(-c2ccccc2)ccc1=O`, the inhibition is 3.11% (inactive).

For `Nc1ccccc1SCc1cc([N+](=O)[O-])cc2c1OCOC2`, the inhibition is 0.81% (inactive).

Turning to `CCOC(=O)CC(=O)CSc1nc(-c2ccccc2)cc(-c2ccc(Cl)cc2)c1C#N`, the inhibition is -8.83% (inactive).

On to `COc1ccccc1N(C)S(=O)(=O)c1ccc(C(=O)N2CCC(C(N)=O)CC2)cc1`, for which the inhibition is -1.2% (inactive).

Consider `CCN(CC)c1nc(-c2ccccc2)cc(C(F)(F)F)c1C#N`, for which the inhibition is 4.59% (inactive).

Consider `COc1ccc(CCn2c(=N)c(C(=O)NCc3ccco3)cc3c(=O)n4cccc(C)c4nc32)cc1`, for which the inhibition is 1.33% (inactive).

`Oc1ccccc1/C=N/n1c(-c2cccs2)n[nH]c1=S`: the inhibition was 29.4% (active).

Turning to `O=C(c1ccccn1)c1ncc(C(F)(F)F)cc1Cl`, the inhibition was -4.84% (inactive).

As to `C[C@H](NC(=O)OC(C)(C)C)c1nnc(SCC(=O)Nc2ccc(Br)cc2)o1`, the inhibition is -1.41% (inactive).

On to `Cc1nc(NNC(=O)c2ccccc2)cc(-c2ccccc2)n1`, for which the inhibition was -0.62% (inactive).

Take `CCOC(=O)c1c(N)sc(C(C)=O)c1C`: the inhibition was -0.36% (inactive).

As to `COc1ccc(C2C=C(c3ccc(Br)cc3)Nc3nc(NS(C)(=O)=O)nn32)cc1` (configuration not stated), the inhibition is -9.88% (inactive).

With `Clc1ccccc1CSc1nnc(-c2ccco2)c(-c2ccco2)n1`, the inhibition was 31.9% (active).

Regarding `O=C(/C=C/c1ccco1)Nc1ccc(Oc2ccccc2)cc1`, the inhibition is 0.45% (inactive).

For `N#CC1=C(N)N(c2ccccc2)C2=C(C(=O)CCC2)C1c1ccccc1` (configuration not stated), the inhibition was 0.57% (inactive).

With `COC(=O)c1[nH]c2ccccc2c1NS(=O)(=O)c1ccc(OC)cc1OC`, the inhibition is 0.04% (inactive).

Turning to `CCN(c1ccccc1)S(=O)(=O)c1ccc(C(=O)Nc2nccs2)cc1`, the inhibition was 1.43% (inactive).

As for `Cc1ccc2c(c1)N(CC(=O)N(Cc1ccccn1)Cc1ccco1)C(=O)C(C(C)C)O2` (configuration not stated), the inhibition was 0.38% (inactive).

Take `CC(C)(C)C(=O)Cn1c(NCCO)nc2ccccc21`: the inhibition is 1.69% (inactive).

For `C=CCNc1nc(N)c(C(=C(C#N)C#N)c2ccccc2)s1`, the inhibition was 9.82% (inactive).

As to `C/C=C/C(=O)OCC(=O)Nc1ccc(F)cc1Cl`, the inhibition is -4.03% (inactive).

As for `CC1Cc2ccccc2N1C(=O)c1cc2sccc2n1Cc1ccccc1` (configuration not stated), the inhibition is -0.85% (inactive).

As for `Cc1cc2cc3c(N)[nH]nc3nc2cc1C`, the inhibition was 38.5% (active).

In the case of `Cc1nn(CC(=O)Nc2ccc3c(c2)nc(CN2CCCCC2)n3C)c(=O)c2ccccc12`, the inhibition was 3.98% (inactive).

For the molecule `COC(=O)c1ccccc1NC(=O)CSc1nnnn1C`, the inhibition was -1.15% (inactive).

As to `O=C1C(=O)N(c2ccccc2)c2ccccc21`, the inhibition is -1.97% (inactive).

With `CCCNC(=O)Nc1ccccc1C(=O)Nc1ccc(OC)cc1`, the inhibition is 4.85% (inactive).

For the molecule `Nc1nc(SCc2ccccc2Cl)n[nH]1`, the inhibition was 1.47% (inactive).

Regarding `Cc1cc(=O)oc(C)c1C(=O)N1CCCCC1`, the inhibition is -3.95% (inactive).

On to `COc1ccc(C2CC(=O)Nc3sc(=N)c4c(N)c(C#N)c(N)nc4c32)cc1OC` (configuration not stated), for which the inhibition was -1.85% (inactive).

Regarding `CCOC(=O)c1cnc(-c2ccccc2)nc1Oc1ccc(C)cc1`, the inhibition is 4.12% (inactive).

`N#C/C(=C\c1ccccc1)c1n[nH]c(Cn2cncn2)n1`: the inhibition is -0.5% (inactive).

Consider `O=C(CSc1nc2cccnc2n1Cc1ccccc1)N1CCc2ccccc21`, for which the inhibition was 1.41% (inactive).

For `Cc1ccc(-c2nn(C(C)(C)C)c3ncnc(N)c23)cc1`, the inhibition is 38.8% (active).

`Cc1ccc(OCC(=O)N/N=C/c2ccncc2)cc1`: the inhibition is 1.58% (inactive).

Consider `COc1cc(OC)c(NC(=O)c2ccc(Br)o2)cc1Cl`, for which the inhibition was 2.86% (inactive).

As for `C=C(C)CNC(=S)/N=c1\scc(C)n1CC`, the inhibition is -6.21% (inactive).

For the molecule `O=[N+]([O-])c1ccccc1NCc1ccc(Cl)cc1`, the inhibition is 1.41% (inactive).

In the case of `CCN(CC)S(=O)(=O)c1ccc2c3c(cccc13)C(=O)S2`, the inhibition is 36% (active).

For `CC1CCN(C(=O)c2cc3nc(C4CC4)cc(C(F)(F)F)n3n2)CC1`, the inhibition is 0.8% (inactive).

For `CCOC(=O)C1=C(CN2CCc3ccccc32)NC(=O)NC1c1cc(C)ccc1C` (configuration not stated), the inhibition was 4.94% (inactive).

Turning to `O=C1CSC2=NCN(c3ccccc3)CN12`, the inhibition is 3.72% (inactive).

For `O=C(NC1CCN(C(=S)NCc2ccco2)CC1)c1ccc(F)cc1`, the inhibition was 2.16% (inactive).

Take `COc1ccc(/C(N)=N/OC(=O)Oc2ccccc2)cc1`: the inhibition was 0.12% (inactive).

Take `CCC(C)NC(=O)CCCc1ccccc1` (configuration not stated): the inhibition is 2.61% (inactive).

With `Cc1ccc(C(c2nnnn2CS(=O)(=O)c2ccc(C)cc2)N2CCC(C)CC2)cc1` (configuration not stated), the inhibition is -7.49% (inactive).

As for `Cc1cccc(N2CCN(C(=O)c3cnn4c(C(F)F)cc(-c5ccccc5)nc34)CC2)c1C`, the inhibition was 2.11% (inactive).

`Cc1cc(C)n(-c2nc(SCC(=O)N3CCCC3)c3c4c(sc3n2)CCCC4)n1`: the inhibition was 1.79% (inactive).

Regarding `CCOC(=O)c1cc(NC(=O)c2ccc(Cl)cc2)c(=O)oc1-c1ccccc1`, the inhibition was -2.61% (inactive).

As for `CC(=NCc1ccc2c(c1)OCO2)C1=C(O)c2ccccc2C1=O`, the inhibition was 6.12% (inactive).

Consider `COC(=O)CN(C(=S)Nc1ccc(Cl)cc1)C1CC(=O)N(c2ccc(OC)cc2)C1=O` (configuration not stated), for which the inhibition is 1.24% (inactive).

`O=C1C2N=NN(CC(=O)N3N=C(c4cccc5ccccc45)CC3c3ccccc3)C2C(=O)N1c1ccccc1` (configuration not stated): the inhibition was 1.07% (inactive).

With `OCCN(Cc1ccccc1)Cc1ccc(Cl)cc1`, the inhibition was 1.29% (inactive).

`COc1nc(-c2ccc(Cl)cc2)ccc1-c1noc(-c2cccs2)n1`: the inhibition was -0.49% (inactive).

On to `Cc1nn(C)cc1CNC(=O)Nc1ccc(Cl)cc1`, for which the inhibition is 0.55% (inactive).

Turning to `Cc1cccc(N2CCN(C(=O)CN(C)S(=O)(=O)c3ccc4c(c3)CCC(=O)N4)CC2)c1C`, the inhibition was 4.5% (inactive).

Turning to `Cc1cccc(NC(=O)C(C)N2C(=O)C3C4CC(C(Br)C4Br)C3C2=O)c1` (configuration not stated), the inhibition is 3.39% (inactive).

Take `Cc1ccccc1-n1c(C)cc(/C=N/NC(=O)c2ccc(CN3CCOCC3)cc2)c1C`: the inhibition is 5.57% (inactive).

On to `CCCC(C)C(=O)Nc1ccc(NC(C)=O)cc1` (configuration not stated), for which the inhibition was 0.18% (inactive).

Regarding `Cc1cccn2c(=O)c3cc(C(=O)N4COCC4(C)C)n(C)c3nc12`, the inhibition was 25.2% (active).

Take `O=C(Nc1cccc2ncccc12)c1ccc(-c2ccc(Cl)cc2Cl)o1`: the inhibition was 9.2% (inactive).

On to `Cc1cccc(Nc2ccccc2C(=O)NCc2ccco2)c1C`, for which the inhibition is -0.25% (inactive).

On to `Cc1ccc(SCC(=O)NC(=O)NCc2ccco2)c(C)c1`, for which the inhibition is 6.63% (inactive).

As for `O=C(Nc1ccc(-n2ccnc2P(=O)(O)c2ccccc2)cc1)c1ccccc1Br`, the inhibition is 22.8% (active).

For the molecule `O=[N+]([O-])c1cccc(-c2nnc3c4ccccc4c4ccccc4n23)c1`, the inhibition was 17.7% (inactive).

Regarding `COc1ccc(CC(NC(C)=O)C(=O)N2CCN(C(=O)Nc3cccc(Cl)c3)CC2)cc1OC` (configuration not stated), the inhibition was -1.84% (inactive).

Turning to `CCOC(=O)CNC(=O)CSc1nnnn1-c1cc(C)ccc1C`, the inhibition is -0.99% (inactive).

Consider `Cc1ccc(CNC(=O)COc2ccc(S(=O)(=O)NC(C)C)cc2)cc1`, for which the inhibition is -1.67% (inactive).

Take `CCn1c(CNC(=O)c2ccccc2)nnc1SCC(=O)N1CCN(c2ccccc2)CC1`: the inhibition is 1.01% (inactive).

Take `Cc1ccccc1OC(=O)Cn1c(C(F)(F)F)nc2ccccc21`: the inhibition is -3.25% (inactive).

In the case of `CN(Cc1ccccc1)C(=O)COc1ccccc1`, the inhibition is -1.65% (inactive).

As to `Cc1cccc(NC(=S)N2CCC(c3nc4ccccc4s3)CC2)c1`, the inhibition is 0.28% (inactive).

`O=C(Nc1ccc(F)c(Cl)c1)C1CCN(S(=O)(=O)c2cccnc2)CC1`: the inhibition was 5.16% (inactive).

On to `Clc1ccccc1-c1cc(COc2ccc3ccccc3c2)no1`, for which the inhibition is 5.83% (inactive).

Consider `CC(C)(C)C(=O)c1cnc(Nc2ccccc2)s1`, for which the inhibition is 4.36% (inactive).

With `CC(=O)c1ccc(Cc2ncc(C(F)(F)F)cc2Cl)s1`, the inhibition was 32.1% (active).

`Nc1c(-c2ccc(F)cc2)cnc2ncnn12`: the inhibition is 19.1% (active).

By inhibition is commonly meant the change of the read-out against control, counted positive when it falls.

The values are drawn from PubChem BioAssay AID727 (The Scripps Research Institute Molecular Screening Center, 2007).
